Laboratory results reported in PubChem BioAssay (Tox21).
Results filed as inconclusive are left out. Entries that show only a call come without a potency. Values without a mark were called inactive. Active and inactive are the calls of the source. Calls come from the whole dose curve; as a rule, active = well fitted curve in the direction sought with a large enough effect in the repeat runs; inconclusive = weak or mixed curves; inactive = no such curve, though single readings can be large; an effect the other way counts as inactive or inconclusive.

Tests used:
[1] = biological target: Cytochrome P450 1A2 (Homo sapiens) (UniProt P05177); experiment: Cytochrome P450 Family 1 Subfamily A Member 2 (CYP1A2) small molecule antagonists: luciferase reporter qHTS assay (AID 1671199); note: potency is the fitted concentration of half-maximal effect; for activity change, negative = inhibition: series mostly up to about 120 µM
Method in brief: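 Luminescence readout (relative luminescence units) after luciferin detection reagent, 20 min RT. Preceded by 1 h room-temperature CYP1A2 reaction with NADPH regeneration solution following 10 min compound preincubation with enzyme and proluciferin substrate. Furafylline positive control.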

[2] = biological target: Voltage-gated inwardly rectifying potassium channel KCNH2 (Homo sapiens) (UniProt Q12809); experiment: Human Ether-a-go-go-Related Gene (hERG) channel small molecule antagonists: fluorescence cell-based qHTS assay (AID 1671200);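 note: hERG-expressing U2OS cells given a thallium stimulus after FluxOR II dye loading; series mostly up to about 77 µM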
Method in brief: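 First, 1000 cells per well are seeded and cultured overnight at 37 C. Next, FluxOR II dye is loaded for 1 h at room temperature, protected from light. After 10 more minutes, stimulus is added and fluorescence is read.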

[3] = biological target: Cytochrome P450 3A4 (Homo sapiens) (UniProt P08684); experiment: Cytochrome P450 Family 3 Subfamily A Member 4 (CYP3A4) small molecule antagonists: luciferase reporter qHTS assay (AID 1671201); note: potency is the fitted concentration of half-maximal effect; for activity change, negative = inhibition: series mostly up to about 120 µM
Method in brief: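 Enzyme and proluciferin substrate are mixed with test chemicals for 10 min, then NADPH regeneration system drives turnover for 1 h at room temperature. A detection reagent halts the reaction; luminescence after 20 min gives relative activity.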
Note: nearly all actives have a fitted effect of over 50% in size.

Chain of Cytochrome P450 3A4 (Homo sapiens) (P08684 whole entry, looked up): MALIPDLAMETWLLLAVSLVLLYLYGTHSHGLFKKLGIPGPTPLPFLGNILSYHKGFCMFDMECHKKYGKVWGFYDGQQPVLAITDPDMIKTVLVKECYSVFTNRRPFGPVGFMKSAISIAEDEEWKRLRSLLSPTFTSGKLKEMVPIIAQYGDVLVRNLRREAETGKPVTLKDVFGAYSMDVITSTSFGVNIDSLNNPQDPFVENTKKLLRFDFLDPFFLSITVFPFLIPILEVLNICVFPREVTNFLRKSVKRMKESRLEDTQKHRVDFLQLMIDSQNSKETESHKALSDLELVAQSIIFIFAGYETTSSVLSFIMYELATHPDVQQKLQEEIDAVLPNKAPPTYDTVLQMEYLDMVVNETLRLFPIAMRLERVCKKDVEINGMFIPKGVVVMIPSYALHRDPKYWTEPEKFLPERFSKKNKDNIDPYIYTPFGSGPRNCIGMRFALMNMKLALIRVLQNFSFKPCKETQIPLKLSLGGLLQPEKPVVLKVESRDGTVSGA
Chain of Voltage-gated inwardly rectifying potassium channel KCNH2 (Homo sapiens) (Q12809 whole entry, looked up): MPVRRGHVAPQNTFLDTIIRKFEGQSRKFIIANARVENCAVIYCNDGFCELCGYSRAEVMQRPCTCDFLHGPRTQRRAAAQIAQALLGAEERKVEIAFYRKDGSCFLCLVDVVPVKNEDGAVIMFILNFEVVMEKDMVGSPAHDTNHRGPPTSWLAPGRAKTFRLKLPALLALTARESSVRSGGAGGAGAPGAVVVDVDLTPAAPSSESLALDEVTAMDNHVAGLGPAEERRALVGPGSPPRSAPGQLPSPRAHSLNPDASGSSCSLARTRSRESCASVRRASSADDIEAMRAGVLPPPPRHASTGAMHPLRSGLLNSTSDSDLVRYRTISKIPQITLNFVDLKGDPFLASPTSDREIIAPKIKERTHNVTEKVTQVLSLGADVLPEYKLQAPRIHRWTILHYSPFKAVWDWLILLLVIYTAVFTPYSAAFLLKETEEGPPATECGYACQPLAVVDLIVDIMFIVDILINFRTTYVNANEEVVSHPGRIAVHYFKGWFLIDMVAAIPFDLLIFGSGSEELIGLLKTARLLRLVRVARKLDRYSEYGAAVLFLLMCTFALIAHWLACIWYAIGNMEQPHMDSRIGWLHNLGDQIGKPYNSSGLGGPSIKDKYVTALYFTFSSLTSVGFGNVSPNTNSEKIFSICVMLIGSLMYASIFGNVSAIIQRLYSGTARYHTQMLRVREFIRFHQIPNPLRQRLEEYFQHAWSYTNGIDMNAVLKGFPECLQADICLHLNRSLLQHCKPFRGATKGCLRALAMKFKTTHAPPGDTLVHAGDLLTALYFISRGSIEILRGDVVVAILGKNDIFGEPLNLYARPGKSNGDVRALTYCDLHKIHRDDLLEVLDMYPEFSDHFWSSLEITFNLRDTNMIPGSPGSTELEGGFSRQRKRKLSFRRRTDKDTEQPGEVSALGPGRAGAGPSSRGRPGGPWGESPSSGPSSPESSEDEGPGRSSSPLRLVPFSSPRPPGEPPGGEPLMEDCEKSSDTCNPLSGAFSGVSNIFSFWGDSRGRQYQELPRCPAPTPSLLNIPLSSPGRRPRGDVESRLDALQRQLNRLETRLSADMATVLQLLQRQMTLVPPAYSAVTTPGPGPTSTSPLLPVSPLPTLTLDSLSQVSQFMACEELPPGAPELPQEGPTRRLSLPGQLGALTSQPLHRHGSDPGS
Chain of Cytochrome P450 1A2 (Homo sapiens) (P05177 whole entry, looked up): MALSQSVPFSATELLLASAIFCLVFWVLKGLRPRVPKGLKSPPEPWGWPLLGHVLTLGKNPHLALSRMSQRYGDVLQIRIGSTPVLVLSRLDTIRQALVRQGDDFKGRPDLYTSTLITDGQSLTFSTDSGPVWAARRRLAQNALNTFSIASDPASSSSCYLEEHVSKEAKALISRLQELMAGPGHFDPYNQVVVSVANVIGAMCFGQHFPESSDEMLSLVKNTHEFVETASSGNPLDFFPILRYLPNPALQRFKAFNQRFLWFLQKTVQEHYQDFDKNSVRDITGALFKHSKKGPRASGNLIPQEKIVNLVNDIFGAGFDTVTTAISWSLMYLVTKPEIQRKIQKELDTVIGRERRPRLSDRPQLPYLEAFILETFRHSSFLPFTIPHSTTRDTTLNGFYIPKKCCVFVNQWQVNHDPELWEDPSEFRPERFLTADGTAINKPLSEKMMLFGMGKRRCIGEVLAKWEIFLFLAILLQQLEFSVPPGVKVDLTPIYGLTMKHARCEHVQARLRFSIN

## Nc1ccc(S(=O)(=O)Nc2ccc(Cl)nn2)cc1
[1]
  Potency: inactive
[2]
  Potency: inactive
[3]
  Potency: inactive

## COC(=O)c1ccccc1C(=O)c1ccc(OCCN2CCCCC2)cc1
[1]
  Potency: inactive
[2]
  Potency: inactive
[3]
  Potency: inactive

## c1ccc2c(c1)ccc1c3ccccc3ccc21
[1]
  Potency: 0.725 µM (active)
[2]
  Potency: inactive
[3]
  Potency: inactive

## Cc1cccc(C)c1OCC(C)N (stereo unspecified)
[1]
  Potency: 1.62 µM (active)
[2]
  Potency: inactive
[3]
  Potency: inactive

## O=C1c2ccccc2C(=O)C1c1ccccc1
[1]
  Potency: inactive
[2]
  Potency: inactive
[3]
  Potency: inactive

## CC(C)(C)c1cc(CCC(=O)NN)cc(C(C)(C)C)c1O
[1]
  Potency: 8.94 µM (active)
[2]
  Potency: inactive
[3]
  Potency: 0.159 µM (active)

## CCN(C)C(=O)Oc1cccc([C@H](C)N(C)C)c1
[1]
  Potency: inactive
[2]
  Potency: inactive
[3]
  Potency: inactive

## CCCOC(OCCC)OCCC
[1]
  Potency: inactive
[2]
  Potency: inactive
[3]
  Potency: inactive

## CNS(=O)(=O)CCc1ccc2[nH]cc(C3CCN(C)CC3)c2c1
[1]
  Potency: inactive
[2]
  Potency: inactive
[3]
  Potency: inactive

## CC1(C)S[C@@H]2[C@H](N=CN3CCCCCC3)C(=O)N2[C@H]1C(=O)O
[1]
  Potency: inactive
[2]
  Potency: inactive
[3]
  Potency: inactive

## O=C(O)c1cc(Cl)cc([N+](=O)[O-])c1Cl
[1]
  Potency: 39.9 µM (active)
[2]
  Potency: inactive
[3]
  Potency: inactive

## CN(C)CCOCCO
[1]
  Potency: inactive
[2]
  Potency: inactive
[3]
  Potency: inactive

## COCCc1ccc(OCC2CO2)cc1 (stereo unspecified)
[1]
  Potency: inactive
[2]
  Potency: inactive
[3]
  Potency: inactive

## Oc1ccccc1-c1nnco1
[1]
  Potency: 30.9 µM (active)
[2]
  Potency: inactive
[3]
  Potency: inactive

## C=C(C)C(=O)OCCNC(C)(C)C
[1]
  Potency: 35.5 µM (active)
[2]
  Potency: inactive
[3]
  Potency: inactive

## C=CCCCCCCCCCCCC
[1]
  Potency: inactive
[2]
  Potency: inactive
[3]
  Potency: inactive

## C#CC(C)N(C)C(=O)Nc1ccc(Cl)cc1 (stereo unspecified)
[1]
  Potency: 3.99 µM (active)
[2]
  Potency: inactive
[3]
  Potency: inactive

## CCOc1cc(NC(C)=O)ccc1C(=O)OC
[1]
  Potency: 5.49 µM (active)
[2]
  Potency: inactive
[3]
  Potency: inactive

## CCCCCCOc1ccccc1C(N)=O
[1]
  Potency: 13.8 µM (active)
[2]
  Potency: inactive
[3]
  Potency: inactive

## Brc1ccc(-c2ccccc2)cc1
[1]
  Potency: 6.31 µM (active)
[2]
  Potency: inactive
[3]
  Potency: inactive

## BrCc1cccc(Oc2ccccc2)c1
[1]
  Potency: 39.9 µM (active)
[2]
  Potency: inactive
[3]
  Potency: inactive

## CCC(C)(CCC(C)C)C(=O)O (stereo unspecified)
[1]
  Potency: inactive
[2]
  Potency: inactive
[3]
  Potency: inactive

## CCOCCOC(=O)/C=C/c1ccc(OC)cc1
[1]
  Potency: 7.76 µM (active)
[2]
  Potency: inactive
[3]
  Potency: inactive

## CC(C)C(=O)OCCc1ccccc1
[1]
  Potency: inactive
[2]
  Potency: inactive
[3]
  Potency: inactive

## O=C(O)c1ccc(Cl)cc1Cl
[1]
  Potency: inactive
[2]
  Potency: inactive
[3]
  Potency: inactive

## COc1cc2c(cc1OC)C(=O)CC2
[1]
  Potency: 27.5 µM (active)
[2]
  Potency: inactive
[3]
  Potency: inactive

## Cc1ccc(C=O)cc1C
[1]
  Potency: 35.6 µM (active)
[2]
  Potency: inactive
[3]
  Potency: inactive

## CCOC(=O)[C@H](CCc1ccccc1)N[C@@H](C)C(=O)N1C(=O)N(C)C[C@H]1C(=O)O
[1]
  Potency: inactive
[2]
  Potency: inactive
[3]
  Potency: inactive

## CCCCC(CC)COCCO (stereo unspecified)
[1]
  Potency: 17.8 µM (active)
[2]
  Potency: inactive
[3]
  Potency: inactive

## O=C(O)c1cc(Br)c(O)c(Br)c1
[1]
  Potency: 39.9 µM (active)
[2]
  Potency: inactive
[3]
  Potency: inactive

## CCCCCCCC/C=C\CCCCCCCC(=O)OCCCC
[1]
  Potency: inactive
[2]
  activity change, negative = inhibition: -0.621% [at 15.8 µM]
[3]
  activity change, negative = inhibition: -4.05% [at 23.6 µM]

## CCOC(=O)/C=C/c1ccccc1
[1]
  Potency: 35.6 µM (active)
[3]
  Potency: inactive

## Cc1ccc2ccc(Cl)cc2n1
[1]
  Potency: 15.5 µM (active)
[2]
  Potency: inactive
[3]
  Potency: inactive

## CCO[Si](CCCS)(OCC)OCC
[1]
  Potency: inactive
[2]
  Potency: inactive
[3]
  Potency: 35.6 µM (active)

## O=S(=O)(O)c1cc(O)c2ccc(Nc3ccccc3)cc2c1
[1]
  Potency: inactive
[2]
  Potency: inactive
[3]
  Potency: inactive

## CCOCCOCCOCC
[1]
  Potency: inactive
[2]
  Potency: inactive
[3]
  Potency: inactive

## CCNC(=O)C1CC(C)CCC1C(C)C (stereo unspecified)
[1]
  Potency: inactive
[2]
  Potency: inactive
[3]
  Potency: 17.8 µM (active)

## CCCCNC1CC(C)(C)NC(C)(C)C1
[1]
  Potency: inactive
[2]
  Potency: inactive
[3]
  Potency: inactive

## C=Cc1ccccn1
[1]
  Potency: inactive
[2]
  Potency: inactive
[3]
  Potency: inactive
